SMILES strings stand for the structures. This is one part of the list. Values without a mark were called inactive.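 How the source made its calls: active means mean percent activation over triplicates above a cutoff set from solvent-only control plates; inactive means the rest.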

This assay deals with Oxytocin receptor (Homo sapiens) (UniProt P30559). The assay can be described thus: human OXTR potentiators, confirmation, fluorescence, CHO-OTR cells, triplicate (AID 434985).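 Further: compounds tested in the presence of an EC15 dose of oxytocin; 0% = EC15 oxytocin with DMSO and 100% = EC100 oxytocin with DMSO.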 As to conditions: Fluo-8 calcium fluorescence, potentiation, at 3 µM, stronger effect = higher value, scaled from low-dose to maximal oxytocin.
Chain of Oxytocin receptor (Homo sapiens) (P30559 whole entry, looked up): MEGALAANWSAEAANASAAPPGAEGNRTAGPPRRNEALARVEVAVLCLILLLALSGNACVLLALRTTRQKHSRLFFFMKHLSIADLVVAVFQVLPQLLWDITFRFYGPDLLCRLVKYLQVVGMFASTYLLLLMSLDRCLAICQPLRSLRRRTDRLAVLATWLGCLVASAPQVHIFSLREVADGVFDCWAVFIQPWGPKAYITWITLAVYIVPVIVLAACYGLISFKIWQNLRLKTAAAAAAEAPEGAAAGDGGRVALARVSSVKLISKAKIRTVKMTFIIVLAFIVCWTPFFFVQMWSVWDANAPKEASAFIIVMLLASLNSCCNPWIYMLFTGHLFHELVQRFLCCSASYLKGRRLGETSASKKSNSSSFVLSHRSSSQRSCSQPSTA
On to `CCCCn1c(N)c(N2CCOCC2)c(=O)n(CC(=O)NCCc2ccccc2)c1=O`, for which the activation was -3.12%.

In the case of `Cc1ccc(OCC(O)CN2CCN(CC(O)COc3ccc(C)cc3Cl)CC2)c(Cl)c1` (configuration not stated), the activation is -3.49%.

For `COCCn1c(CN(Cc2ccccc2)Cc2ccccc2)nc2c1c(=O)n(C)c(=O)n2C`, the activation was -1.46%.

Turning to `Cc1cc(C)cc(NC(=O)CSc2ccccc2)c1`, the activation is -0.71%.

`CCCCNc1c(-c2ccc(OC)c(Sc3ccc(OC)cc3)c2)nc2ccc(Cl)cn12`: the activation is -4.15%.

For `COc1cc2c(cc1OC)C(c1ccc(C)o1)CC(=O)N2` (configuration not stated), the activation is -4.74%.

For `CNc1nnc(-c2ccco2)s1`, the activation is -4.03%.

The values above are taken from PubChem BioAssay AID434985 (The Scripps Research Institute Molecular Screening Center, 2010).
